A number with no mark means an inactive call. Results filed as inconclusive are left out. Active and inactive are the calls of the source. Calls come from the whole dose curve.
% is set by controls: 0 for no effect and ±100 for the full control effect.

Chain of Acetylcholinesterase (Homo sapiens) (P22303 whole entry, looked up): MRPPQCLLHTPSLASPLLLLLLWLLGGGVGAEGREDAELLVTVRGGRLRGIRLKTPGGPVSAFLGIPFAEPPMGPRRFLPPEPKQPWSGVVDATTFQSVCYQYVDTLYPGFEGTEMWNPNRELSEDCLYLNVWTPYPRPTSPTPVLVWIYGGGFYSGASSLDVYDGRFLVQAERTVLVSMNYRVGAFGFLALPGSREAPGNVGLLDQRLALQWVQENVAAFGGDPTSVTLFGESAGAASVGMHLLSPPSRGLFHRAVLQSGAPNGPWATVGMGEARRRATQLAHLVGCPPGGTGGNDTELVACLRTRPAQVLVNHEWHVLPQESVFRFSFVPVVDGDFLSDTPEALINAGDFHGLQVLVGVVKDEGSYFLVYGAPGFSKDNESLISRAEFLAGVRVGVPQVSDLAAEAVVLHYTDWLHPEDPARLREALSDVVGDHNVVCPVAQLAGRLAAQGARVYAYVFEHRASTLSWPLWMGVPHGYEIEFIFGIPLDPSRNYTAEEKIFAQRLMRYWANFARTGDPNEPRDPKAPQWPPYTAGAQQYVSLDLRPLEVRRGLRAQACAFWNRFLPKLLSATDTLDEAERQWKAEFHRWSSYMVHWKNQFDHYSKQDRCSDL

One experiment has as its target Acetylcholinesterase (Homo sapiens) (UniProt P22303). The experiment is described as follows: Acetylcholinesterase (AChE) small molecule antagonists: colormetric cell-based qHTS assay (AID 1347395). Note: nearly all actives have a fitted effect of over 30% in size. Note: potency is the fitted concentration of half-maximal effect. The note with it: SH-SY5Y cells AChE activity, colorimetric (Ellman); series mostly up to 115 µM; activity, negative = inhibition: at the top concentration. In outline: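 SH-SY5Y cells, plated overnight at 37 C, were exposed to compounds for 30 min at 37 C and 5% CO2. Acetylthiocholine plus DTNB was then added, and thiocholine from endogenous AChE was quantified colorimetrically after 90 min at 37 C.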
A general note: Quantitative high-throughput screening tests each substance at several concentrations.
On to `COCCOCCOC`, for which the Potency result was “inactive”.
As for `OC1(c2ccc(Cl)c(C(F)(F)F)c2)CCN(CCCC(c2ccc(F)cc2)c2ccc(F)cc2)CC1`, the “activity, negative = inhibition” value is 0.363% [at 52.9 µM].
On the same count and under the same terms, to `Cc1occc1SSc1ccoc1C` belongs -0.966%.
Consider `c1cc(-c2ccncc2)ccn1`, for which the Potency result is “inactive”.
Take `O=P(c1ccccc1)(c1ccccc1)c1ccccc1`: the “activity, negative = inhibition” value was -0.631%.
Take `C/C=C(C)/C=C/C=C(C)C`: the Potency entry was “inactive”.
Take `CCO/C([O-])=N/c1c[n+](N2CCOCC2)no1`: the “activity, negative = inhibition” value was 0.584% [at 52.9 µM].
Consider `O=C(OCCOCCOC(=O)c1ccccc1)c1ccccc1`, for which the Potency entry was “inactive”.
On to `Clc1cc(Cl)c(Cl)c(Cl)c1Cl`, for which the “activity, negative = inhibition” value was 0.286%.
Consider `Oc1ccc(Cc2ccccc2O)cc1`, for which the Potency result is “inactive”.
With `Cc1ccc(S(=O)(=O)NC(=O)NN2CCCCCC2)cc1`, the Potency result is “inactive”.
Regarding `CC1(C)COCN1`, the “activity, negative = inhibition” value was -3.63%.
With `CC(=O)Nc1ccc(C(=O)O)cc1`, the Potency entry is “inactive”.
Consider `CCC(COC(=O)CCS)(COC(=O)CCS)COC(=O)CCS`, for which the “activity, negative = inhibition” value was 0.21%.
As for `O=C(Cl)c1c(Cl)c(Cl)c(C(=O)Cl)c(Cl)c1Cl`, the Potency result is “inactive”.
Consider `COc1ccc(C(=O)c2ccc(C)cc2)c(O)c1`, for which the “activity, negative = inhibition” value is -1.47%.
`O=C(O)c1cc(C(=O)O)cc(C(=O)O)c1`: the “activity, negative = inhibition” value was 0.463%.
Consider `NC(=O)c1ccccc1N`, for which the “activity, negative = inhibition” value is 1.93%.
Take `OC1CCCC1`: the Potency entry was “inactive”.
In the case of `CC(C)(Oc1ccc(Cl)cc1)C(=O)OCCCOC(=O)C(C)(C)Oc1ccc(Cl)cc1`, the “activity, negative = inhibition” value was 1.59% [at 52.9 µM].
On the same count and under the same terms, to `CC(C)N=C=NC(C)C` belongs -2.45%.
Turning to `CCCCN(CCCC)C(=O)N(CCCC)CCCC`, the “activity, negative = inhibition” value is -1.85%.
In the case of `C[C@]12CC[C@@H]3c4ccc(O)cc4CC[C@H]3[C@@H]1CC[C@H]2O`, the Potency result is “inactive”.
Regarding `CCO[Si](C)(CCCOCC1CO1)OCC` (stereo not given), the “activity, negative = inhibition” value was 0.167%.
For `CC(=O)O[Si](C)(OC(C)=O)OC(C)=O`, the “activity, negative = inhibition” value was 3.38%.
For the compound `FC(F)(F)C(F)(F)C(F)(F)C(F)(F)CCI`, the “activity, negative = inhibition” value is 0.909% [at 52.9 µM].
`Cn1ccnc1`: the “activity, negative = inhibition” value is -0.0485%.
As to `CC(=O)CC(C)=O`, the “activity, negative = inhibition” value is 3.98%.
On to `CC(=O)N1CCN(c2ccc(OC[C@H]3CO[C@](Cn4ccnc4)(c4ccc(Cl)cc4Cl)O3)cc2)CC1`, for which the Potency was 35.6 µM (active).
Consider `C=C(C)C1CC=C(C)C(OC(C)=O)C1` (stereo not given), for which the Potency entry is “inactive”.
With `c1cc(C(c2ccc(OCC3CO3)cc2)c2ccc(OCC3CO3)cc2)ccc1OCC1CO1` (stereo not given), the “activity, negative = inhibition” value is 0.736%.
Regarding `CCCCCCC(C)(C)C(=O)O`, the “activity, negative = inhibition” value was -1.65%.
As to `N[C@@H](COP(=O)(O)O)C(=O)O`, the activity, negative = inhibition was 0.067% [at 23.6 µM].
As to `CSc1cnc(C)cn1`, the “activity, negative = inhibition” value is 2.77% [at 300 µM].
Regarding `Nc1ccc(S(=O)(=O)NC(=O)c2ccccc2)cc1`, the “activity, negative = inhibition” value was 1.18% [at 52.9 µM].
For the compound `Nc1nc(-c2ccc([N+](=O)[O-])cc2)cs1`, the “activity, negative = inhibition” value was 4.73%.
For the compound `C=C1CC[C@H](O)C/C1=C\C=C1/CCC[C@]2(C)[C@@H]([C@H](C)CCCC(C)C)CC[C@@H]12`, the “activity, negative = inhibition” value is -3.31%.
For `Oc1ccc2c(c1)CCC2`, the “activity, negative = inhibition” value was 0.914%.
As for `O=C1OCCO1`, the “activity, negative = inhibition” value was -0.273%.
Still for that read-out and setting: to `ClCCl` belongs 0.291%.

A further experiment shares this target. The experiment can be described thus: Acetylcholinesterase (AChE) small molecule antagonists: enzyme-based qHTS assay (AID 1347397). Note: nearly all actives have a fitted effect of over 55% in size. The note with it: Potency: AChE enzyme activity inhibition; outcome: AChE enzyme activity inhibition; series mostly up to 115 µM; activity change, negative = inhibition: at the top concentration. Put shortly: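 Compound or DMSO vehicle was pin-transferred onto recombinant human AChE (50 mU/mL as dispensed) and left 30 min at room temperature. Acetylthiocholine with DTNB then started the reaction, read colorimetrically 10 min later.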
Regarding `COCCOCCOC`, the Potency entry was “inactive”.
As for `OC1(c2ccc(Cl)c(C(F)(F)F)c2)CCN(CCCC(c2ccc(F)cc2)c2ccc(F)cc2)CC1`, the “activity change, negative = inhibition” value was -0.948% [at 53 µM].
For `Cc1occc1SSc1ccoc1C`, the “activity change, negative = inhibition” value is 0.0721%.
As to `c1cc(-c2ccncc2)ccn1`, the Potency result was “inactive”.
As for `O=P(c1ccccc1)(c1ccccc1)c1ccccc1`, the “activity change, negative = inhibition” value was -1.27%.
On to `C/C=C(C)/C=C/C=C(C)C`, for which the Potency result is “inactive”.
Turning to `CCO/C([O-])=N/c1c[n+](N2CCOCC2)no1`, the “activity change, negative = inhibition” value was 1.97% [at 53 µM].
In the case of `O=C(OCCOCCOC(=O)c1ccccc1)c1ccccc1`, the Potency entry is “inactive”.
On to `Clc1cc(Cl)c(Cl)c(Cl)c1Cl`, for which the “activity change, negative = inhibition” value is -1.51%.
For the compound `Oc1ccc(Cc2ccccc2O)cc1`, the Potency result was “inactive”.
For the compound `Cc1ccc(S(=O)(=O)NC(=O)NN2CCCCCC2)cc1`, the Potency entry is “inactive”.
`CC1(C)COCN1`: the “activity change, negative = inhibition” value was 0.682%.
On to `CC(=O)Nc1ccc(C(=O)O)cc1`, for which the Potency result is “inactive”.
On to `CCC(COC(=O)CCS)(COC(=O)CCS)COC(=O)CCS`, for which the “activity change, negative = inhibition” value is -8.42%.
Consider `O=C(Cl)c1c(Cl)c(Cl)c(C(=O)Cl)c(Cl)c1Cl`, for which the Potency entry was “inactive”.
As for `COc1ccc(C(=O)c2ccc(C)cc2)c(O)c1`, the “activity change, negative = inhibition” value was 0.409%.
The same measure, in the same setting: to `O=C(O)c1cc(C(=O)O)cc(C(=O)O)c1` belongs 1.5%; to `NC(=O)c1ccccc1N`, 0.0033%.
On to `OC1CCCC1`, for which the Potency entry is “inactive”.
For `CC(C)(Oc1ccc(Cl)cc1)C(=O)OCCCOC(=O)C(C)(C)Oc1ccc(Cl)cc1`, the “activity change, negative = inhibition” value is 0.415% [at 53 µM].
As for `CC(C)N=C=NC(C)C`, the “activity change, negative = inhibition” value is 0.526%.
As for `CCCCN(CCCC)C(=O)N(CCCC)CCCC`, the “activity change, negative = inhibition” value is -0.762%.
`C[C@]12CC[C@@H]3c4ccc(O)cc4CC[C@H]3[C@@H]1CC[C@H]2O`: the Potency entry was “inactive”.
Take `CCO[Si](C)(CCCOCC1CO1)OCC` (stereo not given): the “activity change, negative = inhibition” value was 0.138%.
Turning to `CC(=O)O[Si](C)(OC(C)=O)OC(C)=O`, the “activity change, negative = inhibition” value was 1.23%.
Turning to `FC(F)(F)C(F)(F)C(F)(F)C(F)(F)CCI`, the “activity change, negative = inhibition” value is 0.0687% [at 53 µM].
Take `Cn1ccnc1`: the “activity change, negative = inhibition” value is 0.419%.
The same measure, in the same setting: to `CC(=O)CC(C)=O` belongs -0.479%; to `CC(=O)N1CCN(c2ccc(OC[C@H]3CO[C@](Cn4ccnc4)(c4ccc(Cl)cc4Cl)O3)cc2)CC1`, -5.17%.
As for `C=C(C)C1CC=C(C)C(OC(C)=O)C1` (stereo not given), the Potency result is “inactive”.
Turning to `c1cc(C(c2ccc(OCC3CO3)cc2)c2ccc(OCC3CO3)cc2)ccc1OCC1CO1` (stereo not given), the “activity change, negative = inhibition” value is 1.03%.
For the compound `CCCCCCC(C)(C)C(=O)O`, the “activity change, negative = inhibition” value is -0.779%.
Turning to `N[C@@H](COP(=O)(O)O)C(=O)O`, the activity change, negative = inhibition is 1.8% [at 23.6 µM].
For `CSc1cnc(C)cn1`, the “activity change, negative = inhibition” value was 0.548% [at 300 µM].
Still for that read-out and setting: next, `Nc1ccc(S(=O)(=O)NC(=O)c2ccccc2)cc1`: 0.606% [at 53 µM]; `Nc1nc(-c2ccc([N+](=O)[O-])cc2)cs1`: 0%.
`C=C1CC[C@H](O)C/C1=C\C=C1/CCC[C@]2(C)[C@@H]([C@H](C)CCCC(C)C)CC[C@@H]12`: the “activity change, negative = inhibition” value is -1.5%.
Regarding `Oc1ccc2c(c1)CCC2`, the “activity change, negative = inhibition” value is -0.681%.
For `O=C1OCCO1`, the “activity change, negative = inhibition” value is 1.22%.
As to `ClCCl`, the “activity change, negative = inhibition” value was 0.815%.
